# Data reported in ChEMBL document CHEMBL3988442, “University of Dundee, Small-Polar-MMV Screening Library” (2021).
# Values joined by “and” are separate entries in the source; they are usually repeats but may differ in a detail not shown here. Equal entries are not always repeated. For some of these results: Entries with a potency or affinity are not part of this list.
# Key:
# Set-up in all cases: scale not given: direction of the effect not stated beside the values
# [1] = biological target: Protein translocase subunit SecA (Escherichia coli (strain K12)) (UniProt P10408); assay: Assay to Identify E. coli SecA ATPase Inhibitors; type: functional; conditions: 30 µM
# Protein translocase subunit SecA (Escherichia coli (strain K12)), sequence (P10408 whole entry): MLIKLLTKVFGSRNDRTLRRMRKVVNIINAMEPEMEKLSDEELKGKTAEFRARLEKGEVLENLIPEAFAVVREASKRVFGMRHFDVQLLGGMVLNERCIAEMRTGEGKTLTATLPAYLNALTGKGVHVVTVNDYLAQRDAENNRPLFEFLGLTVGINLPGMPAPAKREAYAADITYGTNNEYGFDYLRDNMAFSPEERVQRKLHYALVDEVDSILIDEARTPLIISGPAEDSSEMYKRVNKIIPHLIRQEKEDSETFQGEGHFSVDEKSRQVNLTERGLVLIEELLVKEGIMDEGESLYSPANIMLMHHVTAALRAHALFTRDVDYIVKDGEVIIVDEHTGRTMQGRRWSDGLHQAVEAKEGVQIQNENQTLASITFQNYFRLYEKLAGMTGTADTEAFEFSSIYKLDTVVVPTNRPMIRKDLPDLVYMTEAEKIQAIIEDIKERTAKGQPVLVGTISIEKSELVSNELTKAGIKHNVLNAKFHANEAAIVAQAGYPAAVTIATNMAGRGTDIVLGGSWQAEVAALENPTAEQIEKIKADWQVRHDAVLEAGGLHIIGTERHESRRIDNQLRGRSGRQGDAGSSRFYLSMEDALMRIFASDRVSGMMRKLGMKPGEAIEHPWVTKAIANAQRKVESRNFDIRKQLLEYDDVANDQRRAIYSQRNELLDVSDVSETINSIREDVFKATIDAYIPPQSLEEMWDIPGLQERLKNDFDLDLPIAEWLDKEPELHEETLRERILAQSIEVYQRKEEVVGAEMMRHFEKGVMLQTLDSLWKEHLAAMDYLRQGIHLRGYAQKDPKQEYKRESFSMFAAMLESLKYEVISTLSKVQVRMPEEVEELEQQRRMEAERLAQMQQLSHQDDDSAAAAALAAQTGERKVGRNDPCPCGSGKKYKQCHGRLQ
# [2] = biological target: T1, Ubiquitin-activating enzyme e1, putative (Leishmania donovani (strain BPK282A1)) (UniProt E9BSI1); assay: Leishmania donovani Ubiquitin Activating Enzyme (LdE1); type: functional; conditions: 30 µM
# T1 sequence (whole entry): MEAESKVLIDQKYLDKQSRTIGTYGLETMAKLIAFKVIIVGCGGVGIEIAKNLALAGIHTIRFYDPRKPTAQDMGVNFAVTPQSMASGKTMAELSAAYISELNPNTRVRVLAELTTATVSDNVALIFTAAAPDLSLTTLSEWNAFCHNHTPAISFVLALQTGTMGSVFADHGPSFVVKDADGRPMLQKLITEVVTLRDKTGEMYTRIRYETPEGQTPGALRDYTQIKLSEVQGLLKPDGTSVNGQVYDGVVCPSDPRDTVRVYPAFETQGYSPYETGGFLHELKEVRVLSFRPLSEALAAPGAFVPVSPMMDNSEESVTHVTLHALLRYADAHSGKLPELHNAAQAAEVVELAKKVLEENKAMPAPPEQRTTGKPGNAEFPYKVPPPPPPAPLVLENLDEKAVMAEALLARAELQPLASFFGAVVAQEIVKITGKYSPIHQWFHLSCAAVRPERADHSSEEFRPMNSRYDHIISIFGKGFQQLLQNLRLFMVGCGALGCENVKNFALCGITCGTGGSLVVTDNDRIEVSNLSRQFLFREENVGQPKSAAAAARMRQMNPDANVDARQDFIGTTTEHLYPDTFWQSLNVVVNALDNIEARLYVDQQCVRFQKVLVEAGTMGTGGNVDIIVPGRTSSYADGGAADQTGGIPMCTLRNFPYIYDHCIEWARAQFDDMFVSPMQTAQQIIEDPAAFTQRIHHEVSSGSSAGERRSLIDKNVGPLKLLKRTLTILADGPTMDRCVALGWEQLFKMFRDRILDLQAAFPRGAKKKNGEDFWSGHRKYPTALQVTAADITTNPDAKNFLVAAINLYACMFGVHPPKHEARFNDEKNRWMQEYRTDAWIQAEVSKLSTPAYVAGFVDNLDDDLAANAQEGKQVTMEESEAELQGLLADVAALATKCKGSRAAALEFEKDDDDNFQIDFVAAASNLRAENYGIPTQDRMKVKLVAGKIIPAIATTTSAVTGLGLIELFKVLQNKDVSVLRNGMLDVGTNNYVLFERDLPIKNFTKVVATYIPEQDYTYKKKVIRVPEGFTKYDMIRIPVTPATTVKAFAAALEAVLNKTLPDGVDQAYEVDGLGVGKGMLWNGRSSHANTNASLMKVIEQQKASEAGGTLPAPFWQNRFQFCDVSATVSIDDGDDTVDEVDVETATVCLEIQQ
# [3] = biological target: AMP-activated protein kinase, AMPK (Homo sapiens) (UniProt P54646+O43741+P54619+Q9UGJ0+Q9Y478+Q13131+Q9UGI9); assay: AMP-dependent Kinase enzyme assay. An in vitro enzyme assay that detects ADP turnover that is directly proportional to AMPK activity. This uses naive AMPK that is activated during the assay with MK-8722; type: functional; conditions: 30 µM
# [4] = biological target: Sialic acid-binding Ig-like lectin 9 (Homo sapiens) (UniProt Q9Y336); assay: Hs-Siglec9 ALPHAscreen SOP 20170721; conditions: 10 µM
# Sialic acid-binding Ig-like lectin 9 (Homo sapiens), sequence (Q9Y336 whole entry): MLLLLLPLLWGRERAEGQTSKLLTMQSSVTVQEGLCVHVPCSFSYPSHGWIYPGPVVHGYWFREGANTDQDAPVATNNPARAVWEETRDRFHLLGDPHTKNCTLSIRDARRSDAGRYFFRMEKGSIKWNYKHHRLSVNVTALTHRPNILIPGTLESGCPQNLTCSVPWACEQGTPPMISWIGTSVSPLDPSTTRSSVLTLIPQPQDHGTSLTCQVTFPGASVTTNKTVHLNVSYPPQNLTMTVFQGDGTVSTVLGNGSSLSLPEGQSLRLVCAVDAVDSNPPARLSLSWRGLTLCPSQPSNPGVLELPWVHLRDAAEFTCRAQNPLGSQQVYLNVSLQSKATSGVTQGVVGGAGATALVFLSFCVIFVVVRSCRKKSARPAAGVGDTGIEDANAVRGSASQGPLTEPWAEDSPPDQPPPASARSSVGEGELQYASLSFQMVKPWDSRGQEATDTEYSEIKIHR
# Trypanosoma cruzi = assay: Trypanosoma cruzi phosphomannomutase and mannose-1-phosphate guanylyltransferase assay; type: functional; conditions: 10 µM
# [5] = biological target: T2, Arginase-2, mitochondrial (Homo sapiens) (UniProt P78540); assay: in vitro enzyme assay to detect the production of urea directly proportional to the activity of Arginase II; type: functional; conditions: 33.3 µM; also: in the data most compounds retested in dose-response had high values
# T2 sequence (whole entry): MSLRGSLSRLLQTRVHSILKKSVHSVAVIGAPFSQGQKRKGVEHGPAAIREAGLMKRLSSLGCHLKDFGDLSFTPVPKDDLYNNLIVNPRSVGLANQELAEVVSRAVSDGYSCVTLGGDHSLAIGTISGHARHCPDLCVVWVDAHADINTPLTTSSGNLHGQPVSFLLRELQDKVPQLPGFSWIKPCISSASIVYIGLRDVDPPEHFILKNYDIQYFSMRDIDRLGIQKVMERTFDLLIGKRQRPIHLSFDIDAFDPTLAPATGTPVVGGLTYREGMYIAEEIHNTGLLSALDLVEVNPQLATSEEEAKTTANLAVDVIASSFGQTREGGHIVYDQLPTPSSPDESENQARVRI
# [6] = biological target: T3, Proteasome subunit beta (Trypanosoma cruzi) (UniProt O96673); assay: Trypanosoma cruzi proteasome chymotrypsin-like activity (TcProtChymo) assay.; also: in the data most compounds retested in dose-response had high values; type: functional; conditions: 9.37 µM
# T3 sequence (whole entry): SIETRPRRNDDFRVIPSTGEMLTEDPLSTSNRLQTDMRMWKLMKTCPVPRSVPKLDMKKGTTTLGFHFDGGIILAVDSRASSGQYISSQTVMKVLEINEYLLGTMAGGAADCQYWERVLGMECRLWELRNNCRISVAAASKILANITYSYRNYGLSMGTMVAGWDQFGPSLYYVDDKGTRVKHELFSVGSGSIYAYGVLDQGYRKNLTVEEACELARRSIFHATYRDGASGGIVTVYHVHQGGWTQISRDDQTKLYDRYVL
# N/A = assay: Trypanosoma cruzi proteasome luciferase counter-screen; type: functional; conditions: 9.37 µM
# Homo sapiens = species on record: Homo sapiens; assay: To identify inhibition of the IFN signalling (Jak-Stat) pathway via expression of an eGFP reporter gene under the control of an IFN-stimulated response element (ISRE) containing MxA promoter.; type: functional; conditions: 30 µM
# [7] = biological target: T4, Tyrosyl-tRNA synthetase, putative (Trypanosoma cruzi (strain CL Brener)) (UniProt Q4DSP6); assay: Trypanosoma cruzi tyrosyl tRNA synthetase (TcYRS) _High Tyrosine SOP; type: functional; conditions: 30 µM; also: in the data most compounds retested in dose-response had high values
# T4 sequence (whole entry): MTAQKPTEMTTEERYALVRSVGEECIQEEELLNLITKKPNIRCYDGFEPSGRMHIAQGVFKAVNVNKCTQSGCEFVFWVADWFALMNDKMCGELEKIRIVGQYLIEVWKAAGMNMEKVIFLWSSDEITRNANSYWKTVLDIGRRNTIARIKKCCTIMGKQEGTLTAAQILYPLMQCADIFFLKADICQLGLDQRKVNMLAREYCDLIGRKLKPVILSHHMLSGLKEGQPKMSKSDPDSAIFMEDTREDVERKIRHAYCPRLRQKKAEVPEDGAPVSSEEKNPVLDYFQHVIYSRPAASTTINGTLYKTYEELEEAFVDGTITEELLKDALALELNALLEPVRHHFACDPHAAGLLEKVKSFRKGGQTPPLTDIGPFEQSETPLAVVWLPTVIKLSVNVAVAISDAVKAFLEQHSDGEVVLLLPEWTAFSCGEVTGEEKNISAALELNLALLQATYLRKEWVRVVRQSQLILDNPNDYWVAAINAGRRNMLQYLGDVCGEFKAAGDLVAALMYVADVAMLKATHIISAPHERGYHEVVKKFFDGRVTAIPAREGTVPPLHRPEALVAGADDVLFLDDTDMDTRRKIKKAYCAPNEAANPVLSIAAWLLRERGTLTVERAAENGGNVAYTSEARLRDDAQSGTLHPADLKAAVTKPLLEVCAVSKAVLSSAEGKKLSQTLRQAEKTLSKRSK
# [8] = biological target: T4, Tyrosyl-tRNA synthetase, putative (Trypanosoma cruzi (strain CL Brener)); assay: Trypanosoma cruzi tyrosyl tRNA synthetase (TcYRS) SOP; type: functional; conditions: 30 µM
# [9] = biological target: Chromo domain-containing protein 1 (Saccharomyces cerevisiae (strain ATCC 204508 / S288c) (Baker's yeast)) (UniProt P32657); assay: ScCHD-1 Enzyme Inhibition Assay; type: functional; conditions: 30 µM; also: in the data most compounds retested in dose-response had high values
# Chromo domain-containing protein 1 (Saccharomyces cerevisiae (strain ATCC 204508 / S288c) (Baker's yeast)), sequence (P32657 whole entry, the tested form may be a part): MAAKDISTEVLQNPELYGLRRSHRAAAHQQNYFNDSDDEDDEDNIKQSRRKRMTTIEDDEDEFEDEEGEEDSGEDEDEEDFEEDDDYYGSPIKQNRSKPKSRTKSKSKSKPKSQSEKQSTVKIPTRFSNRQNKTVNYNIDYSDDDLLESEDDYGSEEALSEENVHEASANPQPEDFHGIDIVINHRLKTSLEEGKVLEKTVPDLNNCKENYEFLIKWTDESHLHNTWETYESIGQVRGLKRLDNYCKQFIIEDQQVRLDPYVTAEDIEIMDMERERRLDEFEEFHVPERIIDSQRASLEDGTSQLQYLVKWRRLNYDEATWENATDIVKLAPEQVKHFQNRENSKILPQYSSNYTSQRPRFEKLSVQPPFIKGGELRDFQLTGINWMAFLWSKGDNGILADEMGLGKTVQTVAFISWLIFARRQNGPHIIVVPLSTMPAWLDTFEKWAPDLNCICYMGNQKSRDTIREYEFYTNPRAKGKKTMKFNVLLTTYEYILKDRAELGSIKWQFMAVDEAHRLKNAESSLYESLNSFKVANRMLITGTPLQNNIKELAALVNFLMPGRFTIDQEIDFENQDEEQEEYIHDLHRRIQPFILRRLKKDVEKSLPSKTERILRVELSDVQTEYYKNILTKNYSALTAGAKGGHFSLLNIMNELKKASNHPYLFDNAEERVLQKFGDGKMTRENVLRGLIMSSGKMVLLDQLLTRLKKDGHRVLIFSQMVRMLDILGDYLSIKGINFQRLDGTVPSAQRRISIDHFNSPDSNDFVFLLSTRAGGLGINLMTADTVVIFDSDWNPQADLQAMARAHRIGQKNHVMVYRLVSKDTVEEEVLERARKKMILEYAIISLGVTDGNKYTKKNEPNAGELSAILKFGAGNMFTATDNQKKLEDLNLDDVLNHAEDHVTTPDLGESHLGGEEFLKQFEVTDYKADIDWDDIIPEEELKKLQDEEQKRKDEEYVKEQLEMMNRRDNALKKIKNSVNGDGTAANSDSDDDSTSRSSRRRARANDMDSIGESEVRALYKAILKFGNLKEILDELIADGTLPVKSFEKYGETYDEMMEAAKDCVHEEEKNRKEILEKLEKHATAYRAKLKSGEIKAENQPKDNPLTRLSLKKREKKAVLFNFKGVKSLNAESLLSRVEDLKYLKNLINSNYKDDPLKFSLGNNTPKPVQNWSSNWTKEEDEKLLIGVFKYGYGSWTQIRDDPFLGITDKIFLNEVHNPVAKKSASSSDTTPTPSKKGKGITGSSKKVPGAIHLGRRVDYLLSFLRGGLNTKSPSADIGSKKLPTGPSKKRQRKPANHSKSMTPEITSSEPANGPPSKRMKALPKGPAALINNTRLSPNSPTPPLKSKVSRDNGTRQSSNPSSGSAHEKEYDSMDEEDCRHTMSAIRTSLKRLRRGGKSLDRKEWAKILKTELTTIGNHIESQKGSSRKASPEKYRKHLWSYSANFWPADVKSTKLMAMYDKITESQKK
Structure (SMILES),Percent Effect [1],Percent Effect [2],Percent Effect [3],Percent Effect [4],Percent Effect (Trypanosoma cruzi),Percent Effect [5],Percent Effect [6],Percent Effect (N/A),Percent Effect (Homo sapiens),Percent Effect [7],Percent Effect [8],Percent Effect [9]
COc1cccc(-c2nc(C)c(C(=O)N[C@@H](C)C(=O)O)s2)c1,-0.174%,12%,-0.167%,-2.7%,-2.36%,-12.5%,77.2% and 81.5% and 84.7%,56.5% and 53.9%,5.55%,9.52%,12.8%,-7.59%
Cn1cc(-c2cnc(N3CCCC3)nc2)cc1C(=O)O,-4.18%,8.11%,4.07%,6.18%,6.05%,22.9%,95.3% and 96.7% and 97.6%,80% and 80.9%,-5.85%,5.94%,13.4%,-8.33%
Cc1ccc(C)c(C(NC(=O)C2CC2)c2cccnc2)c1 (stereo not given),0.279%,18.2%,-0.34%,-7.55%,4.24%,-1.94%,32.4% and 20.1% and 20.4%,21.2% and 15.5%,6.26%,4.23%,8.97%,-10.3%
CCCC(NC(=O)c1cc(C)n(C2CC2)c1C)c1nnn[nH]1 (stereo not given),-6.85%,8%,-2.47%,18.2%,6.13%,11.5%,41.1% and 40.1% and 33.4%,13.1% and 10.6%,14.1%,8.2%,11.1%,-4.79%
c1cc(OCc2ccc3c(c2)OCO3)ccc1CNC1CC1,7.84%,0%,0.713%,-11.4%,-6.91%,-18.9%,97.3% and 98.3% and 97.4%,85.2% and 85%,14.4%,-2.13%,0%,38.5%
Cc1cccc(NC(=O)c2sccc2C)n1,-3.25%,23.7%,-0.39%,-12.7%,3.99%,-16.6%,91.2% and 92.2% and 77.2%,69.5% and 70.4%,16.1%,1.06%,13%,-7.3%
Cc1ccc(NC2CCN(C(=O)CCc3ccco3)CC2)nn1,-5.56%,2.7%,6.46%,1.2%,0.836%,0.554%,21.9% and 32.9% and 29.3%,-1.73% and 1.88%,8.89%,11.9%,-1.22%,0.23%
Cc1cc(C(=O)N2CCC3(CCCN(CC4CC4)C3=O)C2)c(C)n1C (stereo not given),-5.53%,5.48%,-5.43%,6.36%,0.794%,-4.39%,49.3% and 56.6% and 47.8%,11% and 8.3%,10.3%,20.8%,28.4%,-1.72%
Cc1cnn(CC2CCCN2CC(=O)N(C)Cc2ccc(C)o2)c1 (stereo not given),-0.338%,0%,-4.82%,2.25%,5.21%,0.476%,34.4% and 30.7% and 30.2%,12.9% and 15.3%,-9.55%,5.82%,7.32%,-2.6%
O=C(Cn1cc(C(=O)O)ccc1=O)Nc1ccc(F)cc1Cl,-1.48%,14.7%,2.96%,5.48%,1.18%,-12.2%,11.5%,,-15%,6.35%,5.13%,-9.34%
CCc1nc(C2CCCN(C(=O)c3cccc4c3ccn4C)C2)no1 (stereo not given),-2.43%,-5.41%,1.08%,3.25%,5.29%,-6.47%,5.92%,,17.1%,3.96%,3.66%,-0.759%
CC(NC(=O)Cn1cccn1)c1ccc2c(c1)OCCCO2 (stereo not given),-2.38%,28.6%,20.8%,1.54%,6.55%,3.92%,10.1%,,32.9%,8.74%,14.6%,-16.5%
Cc1nnc(N2CCC(CS(N)(=O)=O)CC2)c(C#N)c1C,-5.18%,2.6%,-17.4%,-9.8%,0.49%,-1.9%,16.1%,,7.88%,3.81%,9.41%,-16.6%
COc1cccc2c1OCC(NC(=O)NCc1cccs1)C2 (stereo not given),-7.48%,15.8%,0.286%,9.16%,0.876%,-2.37%,9.11%,,5.73%,4.25%,13%,-6.35%
NC(=O)c1nc(COc2ccc3c(c2)OCO3)no1,2.5%,9.33%,10%,1.5%,-8.84%,-7.22%,45% and 40.2% and 44%,21.3% and 24%,3.46%,2.12%,10.3%,-8.03%
COc1ccc(Cl)cc1C(=O)N1CCOC2(CNCCOC2)C1 (stereo not given),-5.73%,-2.7%,0.241%,-0.752%,-3.86%,-1.43%,7.59% and 10.9% and 31.4%,12.4% and 13.6%,-6.05%,2.65%,4.88%,-2.64%
CCOc1cc(CN(C)CCOC)ccc1OC(F)F,-7.96%,-2.6%,2.19%,-0.762%,-9.34%,1.38%,10.3%,,-3.34%,0%,-1.24%,0.485%
CC(=O)NCC(=O)N1CCn2cc(CN3CCN(C)CC3)nc2C1,-4.28%,10.4%,-0.0716%,14.9%,7.57%,-1.38%,6.16%,,9.49%,8.6%,16.1%,-0.16%
COC(=O)c1cccn1C1CCN(C(=O)c2cn[nH]c2C)CC1,-3.48%,10.4%,0.41%,9.63%,4.31%,0.356%,8.11%,,21%,6.8%,19.5%,-9.12%
